Results published in ChEMBL document CHEMBL4513216, “Probing the Open Global Health Chemical Diversity Library for Multistage-Active Starting Points for Next-Generation Antimalarials” (ACS Infect Dis, 2020).
Screen size: about 65,000 compounds; about 2,100 (3.2%) showed an effect of 50% or more. The median lay at about -52%. Only a selection was taken, and strong results are over-represented in it overall.

Each molecule was assayed on Plasmodium falciparum (assay: Screen against P. falciparum Asexual Blood Stage (ABS), at 5uM). Conditions: tested at 5 uM.
Format: functional, Dd2

| SMILES | INHIBITION [%] |
| --- | --- |
| Cc1ccc(CN2CCN(C)c3ncccc3C2)o1 | -75.5 |
| Cc1cccc(CN2CC[C@H]3C[C@H](C)O[C@@H]3C2)n1 | -37.4 |
| Cc1cc(CN2C[C@@H]3COC[C@]3(CNC(=O)N3CCCC3)C2)no1 | -22.5 |
| Cc1cccc(-c2ncc(CNC(C)Cc3ncccc3C)cn2)c1 (centres undefined) | -7.12 |
| COCC(=O)NC[C@H]1C[C@@H]2CCN1C[C@@H]2c1cc(-c2cccs2)nn1C | -43.2 |
| CNC(=O)[C@H]1C[C@@H]2CN(Cc3c(C)noc3C)C[C@@H]2N1C(C)=O | -19.9 |
| COc1cccc(CNCc2cccc(Cl)c2)c1O | 85.2 |
| Fc1ccc(Sc2ccccc2CNC2=NCCN2)cc1 | 80.4 |
| Cc1noc(C)c1CN1CCCC2(CCN(C(=O)CC3CC3)C2)C1 (centres undefined) | -16.5 |
| c1cnc(N2CC[C@@H]3[C@@H]2CCN3Cc2cccs2)nc1 | -56.7 |
| CC(C)NC(=O)[C@H]1C[C@@H]2[C@@H](C1)OCCN2Cc1cccnc1 | -95.4 |
| CC(C)N1CCC2(CC1)C(=O)N(c1cccnc1)c1c(F)cccc12 | 49.8 |
| O=C(C[C@@H]1COC[C@H]2CN(Cc3cccnc3)C[C@@H]12)NCC1CC1 | -71.5 |
| CCN1CCNC(=O)C12CCN(C(=O)Cc1ccccn1)CC2 | -95 |
| O=C(C1CCCCC1)N1CCO[C@@H]2CNC[C@@H]21 | -65.1 |
| Cc1noc(C)c1CN1CCOC2(CCCN(c3nccs3)C2)C1 (centres undefined) | -36.8 |
| CCOCC(O)CN1CCN(C(=O)Cc2cccc(C)c2)CC1 (centres undefined) | 59.6 |
| c1cncc(OC[C@@H]2CCC[C@@]23CNCCO3)c1 | 67 |
| Cc1ccc(C2(CN(C)Cc3sccc3C)CCNCC2)nc1 | 77.4 |
| CCCN(C(=O)c1cccnc1)c1nc2c(s1)CCc1c-2cnn1C | 82.4 |
| CC(C)(C)n1cc(C(=O)NCCN2CCOCC2)c2cccnc21 | -89.4 |
| COc1ccc2c(ccn2CCN)c1 | 26.1 |
| COc1ccc(-c2ccoc2)cc1CNC1CCCC1 | 70.2 |
| Cn1cc(CN2CC[C@]3(C[C@H](OCc4ccccn4)CO3)C2)cn1 | -37.1 |
| Fc1cccnc1O[C@@H]1CN(Cc2ccccn2)[C@@H]2CCCO[C@@H]21 | -14 |
| O=C1CC2(CCCNC2)C(=O)N1Cc1ccccc1 (centres undefined) | -15.7 |
| CN1C[C@@H]2C[C@H](C(=O)Nc3cccnc3)[C@H](C1)O2 | -69.3 |
| O=C1CSC(c2ccc(O)c(Cl)c2)c2c(n(C3CCOCC3)[nH]c2=O)N1 (centres undefined) | -57.7 |
| c1cnc(NC[C@H]2OC[C@@H]3CCN(Cc4nccs4)C[C@@H]32)nc1 | -52.4 |
